# This is a sample that favours compounds with a hit; in the whole collection about 12% have one here.
# OTUD3 inh = inhibitors of human OTUD3 deubiquitinase. OTU domain-containing protein 3 (Homo sapiens), Q5T2D3. purified OTUD3, Ub-rhodamine fluorescence, 2 h. inhibition, % at 25 µM. 47,000 compounds, 0.7% hits
# USP17 inh = inhibitors of human USP17 deubiquitinase | AID 1645855, 2021 | purified USP17, Ub-rhodamine cleavage fluorescence, 3 h | 47,000 compounds, 6.5% hits | inhibition, % at 50 µM
# USP30 inh = inhibitors of human USP30 deubiquitinase. purified USP30, Ub-rhodamine cleavage fluorescence. inhibition, % at 25 µM. 47,000 compounds, 5.3% hits
# USP28 block = inhibitors of human USP28 deubiquitinase; purified USP28, Ub-rhodamine cleavage fluorescence, 30 min; 47,000 compounds, 3% hits; Ubiquitin carboxyl-terminal hydrolase 28 (Homo sapiens), Q96RU2; inhibition, % at 25 µM; AID 1645857, 2021
# * hit, by the source's call; . = no result given. No stated cut-off is given here; in the data, active means inhibition above about 30%; inactive means the rest.
SMILES,OTUD3 inh,USP17 inh,USP30 inh,USP28 block
COc1ccccc1-c1nc(-c2nnn(Cc3ccccc3)c2C)no1,17.9,24.3,27.1,45.3*
COc1ccc2c(c1)CCc1c-2n[nH]c1C(=O)N1CCN(C)CC1,0.0,3.3,-6.1,-5.7
Cc1ccc(CNC(=O)Cn2c(N3CCCCC3)nc(C)cc2=O)cc1,15.6,40.6*,35.9*,22.9
O=C(Cn1c(=O)n(CC(=O)NC2CCCC2)c(=O)c2ccccc21)Nc1cc(Cl)ccc1Cl,27.6,42.5*,64.8*,34.3*
O=C(NC1CCS(=O)(=O)C1)c1cc(=O)c2ccccc2o1 (stereo not drawn),-0.1,-2.9,-0.1,-6.3
CCCNC(=O)c1oc2ccc3c(c2c1C)C(=O)CC1(CCCC1)O3,5.2,20.4,39.4*,14.7
Cc1cc(C)c(NC(=O)CSc2nnc(Cc3cccc4ccccc34)n2C)c(C)c1,1.6,1.3,-1.4,5.0
CC1(C)Oc2ccccc2[C@H]2OCC3(CCN(C(=O)c4cccc5c4OCCO5)CC3)C[C@@H]21,-28.3,-47.2,-111.0,-32.9
c1ccc(-c2ccc(CN3CCCC(c4nnc5n4CCNCC5)C3)cc2)nc1 (stereo not drawn),-1.4,-9.4,-7.7,-4.1
O=C1CCSc2c1cccc2C(=O)Nc1cccc(C(F)(F)F)c1,3.6,4.8,7.3,11.5
O=C(c1cccnc1)N1C[C@H]2C[C@H]3[C@](C1)(CN(Cc1ccc(Cl)cc1)S3(=O)=O)O2,0.8,4.7,13.9,9.6
Cc1nn(-c2ccc(-c3ccccc3)nn2)c(C)c1S(=O)(=O)NC(C)C,9.3,37.5*,21.4,8.5
Cc1ccc2nc(NC(=O)CN3CCC(C(N)=O)CC3)sc2c1,7.0,6.1,19.5,2.8
CC(C)(C)OC(=O)N1CCN(C(=O)Cn2c(=O)nc(-c3ccccc3)c3ccccc32)CC1,7.1,32.6*,58.8*,6.6
COc1ccc(-c2coc3cc(O[C@@H]4O[C@H](CO)[C@@H](O)[C@H](O)[C@H]4O)ccc3c2=O)cc1,3.4,22.2,23.7,9.7
COc1ccc(Cl)cc1NC(=O)Cn1c(=O)n(CCC(=O)NC2CCCC2)c(=O)c2ccccc21,6.5,8.9,-17.4,0.2
Cc1cc(Nc2ccc(Cl)cc2)n2nc(-c3ccco3)nc2n1,-50.9,36.2*,-163.4,0.3
CCc1cccc(NC(=O)c2cnn(-c3ccc(F)cc3F)c2C2CCNCC2)c1,-13.4,-35.2,-27.5,-4.3
Cc1oc(-c2ccc(C(=O)NCC3COCCO3)cc2)nc1CN1CCc2ccccc21 (stereo not drawn),-26.1,-9.3,-51.2,57.3*
CC(=O)Nc1ccc(S(=O)(=O)N2CCCC(C(=O)NCCc3ccccc3)C2)cc1 (stereo not drawn),-7.4,1.0,-7.5,-9.5
CN1C(=O)Cc2cc(S(=O)(=O)N3CCC(c4ccncc4)CC3)ccc21,-16.0,39.4*,22.1,-11.5
O=C(CCn1cnc2cc(-c3noc(-c4ccncc4)n3)ccc21)N1CCCC1,-3.6,-5.4,-3.5,0.0
CN(CC1(C)CCOCC1)S(=O)(=O)Cc1cccc(Cl)c1,0.0,1.9,4.4,2.9
CCCCc1nc(SCC(=O)Nc2ccc(OC)cc2)c2c3c(sc2n1)COC(C)(C)C3,-7.9,-0.5,-9.2,-13.2
Cc1ccccc1-c1noc(COc2ccc(C(N)=O)cc2)n1,-8.5,13.9,-0.4,40.4*
SMILES,OTUD3 inh,USP17 inh,USP30 inh,USP28 block
O=C1Cc2ccccc2C(=O)N1c1ccc2c(c1)OCO2,14.4,66.3*,-51.5,36.1*
CC(C)Nc1nc2c(cc1C(=O)N1CCCC1)CCNCC2,-2.3,-12.1,-76.3,-9.5
CCc1ccc(NC(=O)COc2cccc(-n3cnnn3)c2)cc1,-0.1,24.8,63.5*,0.3
O=C1CN(C(=O)COc2ccccc2)C(c2ccccc2)c2cc(Br)ccc2N1 (stereo not drawn),-6.1,-6.7,.,.
O=C1CN(C(=O)c2ccc(F)cc2)CC(O)CN1CCCc1ccccc1 (stereo not drawn),-6.6,-10.3,1.2,-15.5
COc1ccc2[nH]c3c(c2c1)CCN1C(=O)N(c2ccccc2C(=O)NCc2ccccc2)C(=O)[C@]31C,7.5,61.0*,22.5,17.9
CCCc1cc(=O)oc2cc(OCC(=O)NCc3ccccn3)ccc12,14.9,61.2*,60.0*,17.2
C(=C\c1ccccc1)/CSc1nnc(-c2ccco2)o1,9.6,19.0,9.5,32.0*
CCCCCC(=O)N1c2ccccc2NC2=C(C(=O)CC(c3ccc(OC)c(OC)c3)C2)C1c1cccnc1 (stereo not drawn),10.9,16.3,28.0,12.9
Cc1ccc(COc2cc(C(=O)NCC3CCCO3)c3ccccc3n2)cc1 (stereo not drawn),3.7,5.3,45.7*,2.8
Cn1ncc(Cl)c1C(=O)NC1CC2(CCOCC2)Oc2ccccc21 (stereo not drawn),5.7,1.1,4.1,3.9
O=C1CCNc2ccccc2N1Cc1ccc(Cl)cc1,-5.7,1.4,-13.5,-3.5
O=C(NC1CCCCC1)C(c1ccc(Cl)cc1)N(C(=O)c1cnccn1)c1ccc2c(c1)OCO2 (stereo not drawn),1.3,42.7*,-1.5,-0.5
CC(=O)N1C[C@H]2C3(CCN(C(=O)c4cccnc4)CC3)CC[C@@]2(C(=O)N2CCCC2)C1,-8.1,-0.3,-10.3,-4.5
Cc1nn(-c2ccccc2)c(C)c1S(=O)(=O)N1CCN(C)CC1,8.8,20.8,.,.
Cc1cccc(N2C(=O)CN(S(C)(=O)=O)CC2(C)C(=O)NC2CCCC2)c1C (stereo not drawn),2.5,3.2,-208.9,-2.2
COc1ccc(-c2cnnn2-c2ccc(NC(=O)c3c(F)cccc3F)cc2)cc1OC,-6.4,.,82.8*,4.5
COc1ccc(-c2ccnc(SCC(=O)Nc3ccccc3F)n2)cc1,21.3,71.2*,64.6*,23.2
Fc1ccc(Nc2nc(-c3ccccn3)nc3ccccc23)cc1,-4.0,39.0*,31.4*,10.3
COc1cc(Cn2nnc3ccccc32)cc(Br)c1O,8.5,7.8,-8.0,38.2*
Cc1ccc(C)c(S(=O)(=O)N2CCC3(CC2)NC(=O)c2ccccc2N3)c1,10.4,58.6*,19.6,5.1
CCc1ccc(NC(=O)c2nnn(-c3cccc(F)c3)c2C)cc1,8.2,14.3,14.3,17.4
CC(C)Oc1ccc(C(=O)Nc2ccccc2F)cc1,-2.7,-13.0,-0.1,7.9
COc1ccc(C2CC(=O)C3=C(C2)Nc2ccccc2N(C(=O)c2ccccc2)C3c2ccc(C(C)(C)C)cc2)cc1 (stereo not drawn),-11.3,-3.0,-0.2,4.5
NC(=O)c1ccc(NC(=O)c2cnn(Cc3ccccc3)c2)cc1,6.8,37.8*,15.4,8.4
Cc1ccc(C(=O)[C@H]2C(/C=C/c3ccccc3)=NO[C@]23C(=O)Nc2ccccc23)cc1,6.5,12.1,17.1,21.6
O=C(Cc1ccccn1)N1C[C@H](Oc2ccccn2)[C@H]2OCCC[C@H]21,-30.6,-39.1,-167.9,-52.0
COc1ccc(-c2cc3c(=O)n(CC(=O)NCCN4CCCC4)ncn3n2)cc1,8.6,43.3*,33.9*,17.6
CCCOc1cccc(C(=O)Nc2ccc(-n3cnnn3)cc2)c1,5.7,50.6*,82.9*,46.9*

# Assay outcomes: PubChem BioAssay, Buhrlage Lab, Dana-Farber Cancer Institute and Novartis Institutes for BioMedical Research (Cambridge, Mass)
